Results reported in the supplement of paper PMC6555819.

Assays:
Assay in all cases: PBM binding z-score (relative to random genomic background probes); higher = stronger binding; sequences stand for … in GC…GCGATTGACAGCGTAGAATGAAGG
[1] = test system: FXR:RXRa (NR concentration 270 nM, RXRa partner concentration 90 nM)
How it was run: (§1)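 Antibodies against each partner of ligand-free nuclear receptor dimers (one per run) detected binding on custom Agilent 4×180K protein-binding microarrays after 1 h incubation. The double-stranded probes had 34-nt variable regions carrying direct-repeat seeds, single-nucleotide variants, half-site ablations and random human genomic background sequences. Binding z-scores, from regression-normalized fluorescence, use the random background probes as reference.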

[2] = test system: LXRa:RXRa (NR concentration 270 nM, RXRa partner concentration 90 nM)
How it was run: as §1

[3] = test system: LXRa homodimer (NR concentration 270 nM)
How it was run: as §1

[4] = test system: LXRb:RXRa (NR concentration 270 nM, RXRa partner concentration 90 nM)
How it was run: as §1

[5] = test system: LXRb homodimer (NR concentration 270 nM)
How it was run: as §1

[6] = test system: PPARa:RXRa (NR concentration 270 nM, RXRa partner concentration 90 nM)
How it was run: as §1

[7] = test system: PPARg:RXRa (NR concentration 180 nM, RXRa partner concentration 90 nM)
How it was run: as §1

[8] = test system: PPARg:RXRa 270nM:90nM, anti-RXR (NR concentration 270 nM, RXRa partner concentration 90 nM)
How it was run: as §1

[9] = test system: PPARg:RXRa 30nM:10nM, anti-RXR (NR concentration 30 nM, RXRa partner concentration 10 nM)
How it was run: as §1

[10] = test system: PPARg:RXRa 90nM:30nM, anti-RXR (NR concentration 90 nM, RXRa partner concentration 30 nM)
How it was run: as §1

[11] = test system: PPARg:RXRa DBDmut IVT, anti-RXR (DBD mutation: RXRa K156A/R161A, NR concentration 270 nM, RXRa partner concentration 90 nM)
How it was run: as §1

[12] = test system: PPARg:RXRa IVT, anti-PPARg (NR concentration 270 nM, RXRa partner concentration 90 nM)
How it was run: as §1

[13] = test system: PPARg DBDmut:RXRa IVT, anti-PPARg (DBD mutation: PPARg1 K132A/R137A, NR concentration 270 nM, RXRa partner concentration 90 nM)
How it was run: as §1

[14] = test system: PPARg DBDmut IVT, anti-PPARg (DBD mutation: PPARg1 K132A/R137A, NR concentration 270 nM)
How it was run: as §1

[15] = test system: PPARg homodimer (NR concentration 180 nM)
How it was run: as §1

[16] = test system: PXR:RXRa (NR concentration 270 nM, RXRa partner concentration 90 nM)
How it was run: as §1

[17] = test system: PXR homodimer (NR concentration 270 nM)
How it was run: as §1

[18] = test system: RARa:RXR (NR concentration 270 nM, RXRa partner concentration 90 nM)
How it was run: as §1

[19] = test system: RARa homodimer (NR concentration 270 nM)
How it was run: as §1

[20] = test system: RARb:RXRa (NR concentration 270 nM, RXRa partner concentration 90 nM)
How it was run: as §1

Sequence	PBM binding z-score [1]	PBM binding z-score [2]	PBM binding z-score [3]	PBM binding z-score [4]	PBM binding z-score [5]	PBM binding z-score [6]	PBM binding z-score [7]	PBM binding z-score [8]	PBM binding z-score [9]	PBM binding z-score [10]	PBM binding z-score [11]	PBM binding z-score [12]	PBM binding z-score [13]	PBM binding z-score [14]	PBM binding z-score [15]	PBM binding z-score [16]	PBM binding z-score [17]	PBM binding z-score [18]	PBM binding z-score [19]	PBM binding z-score [20]
ATATGTAGGTTACGGGTCATTCAGGTTGGTTCGC	3.73	3.96	2.11	3.61	0.71	5.56	9.4	8.21	6.67	8.55	7.79	7.99	5.13	4.88	3.88	4.78	1.67	4.07	1.28	2.92
TAGCCTAGGTCATTGCGCCAGTATAGTACGCATC	4.86	3.69	1.05	2.41	0.632	3.48	2.25	2.49	0.591	1.63	1.65	2.83	1.15	0.064	1.7	1.89	-0.0218	2.62	-0.455	3.7
CGTCAAAGTTCAACTAAGGTAGCGTAAAGCACGC	6.83	6.17	3.78	4.01	1.98	4.8	4.84	5.37	1.94	4.03	0.387	1.51	-0.0827	0.743	3.4	5.03	4.13	3.8	2.16	5.15
GCATATAAGTAATACAAGGTGAAAGTCCGATTGT	0.578	0.301	0.499	0.331	-0.122	0.85	0.911	0.715	0.283	0.301	0.462	0.546	0.743	0.728	0.405	0.436	0.309	1.13	0.698	0.452
CCTACTGGGCCGCGAAAGGTCATTGATTCAGTGA	3.37	4.49	3.63	3.85	0.0149	4.35	1.94	3.69	0.701	2.76	2.81	3.04	-1.14	-0.345	3.03	5.13	1.47	5.27	0.0232	3.81
AATACAGGGTCATCGTATGCCAGAGTACGCACAG	7.33	5.98	1.87	4.34	1.25	5.64	6.62	5.86	2.88	4.57	2.86	4.36	4.37	2.02	2.61	4.31	0.464	5.23	0.493	4.21
CAAACTAGGTCAAAGGTCAAAGTCGAGCCAACCA	8.73	7.31	6.02	7.38	3.55	7.8	14	11.4	12.3	13.1	8.73	9.33	2.23	2.15	5.09	7.21	2.02	8.8	3.18	5.96
ATCTCTAAGTAAAGATAGTTCAGTGAATGCAAAT	0.825	1.03	0.571	0.658	0.588	0.429	0.449	0.18	0.359	0.14	0.013	-0.072	0.975	1.08	1.3	0.808	0.715	1.08	1.41	0.426
TAGCCTAGGGCATGCGGGCCAGTATAGTGTCGGC	-0.782	-0.599	-1.01	-1.17	-1.07	-0.591	-0.378	-0.777	-1.03	-0.989	-0.968	0.354	-0.499	-1.43	-1.51	-0.802	-0.955	-0.692	-0.647	0.881
AATAGAGGGTCACTAGGCCAGAGTAGGTACGAAT	4.62	3.5	0.324	2.81	-0.0545	4.99	6.44	5.59	2.33	4.4	3.57	5.33	0.782	0.194	1.04	1.95	-0.034	2.89	0.102	3.69
CCTCGGATGACAACAGGAGGTCAGAGCTGCCAGA	0.859	1.83	1.84	1.53	-0.0301	1.91	0.547	0.588	-0.476	0.0996	-0.191	-0.245	0.202	-0.797	1.63	1.72	0.385	2.22	1.58	2.02
TCTAGTTGGTCAGAGGTCACACACTCGAAATGCG	4.94	4.85	3.21	4.9	1.13	5.55	9.31	8.56	7.99	9.17	2.47	4.96	1.28	0.861	4.45	5.4	1.74	5.99	1.84	4.49
CTTGAAAGGTCGTGCTCAGGTGAGTATACCAAAC	5.86	4.22	0.0529	4.1	0.221	5.03	2.74	3.62	0.962	2.69	0.999	2.01	1.03	0.763	1.71	3.72	0.102	4.53	0.107	3.99
TAGCCTAGGTCATGCGAGCCAGTATAGTGTCGGC	4.25	2.95	0.265	1.8	0.134	3.6	2.35	2.43	0.259	1.24	1.99	2.77	0.571	0.0763	1.17	1.38	-0.628	2.33	-0.182	3.72
